What all share (settings): Compound concentration 20.0 uM
In assay [1] the target is Tyrosine-protein kinase ABL1 (Homo sapiens) (UniProt P00519).
Assay [2] has as its target Bromodomain-containing protein 4 (Homo sapiens) (UniProt O60885).
Assay [3] addresses Cyclin-dependent kinase 2 (Homo sapiens) (UniProt P24941).
The target of assay [4] is Casein kinase I isoform delta (Homo sapiens) (UniProt P48730).
The target of assay [5] is Glycogen synthase kinase-3 beta (Homo sapiens) (UniProt P49841).
Glycogen synthase kinase-3 beta (Homo sapiens), sequence (P49841 whole entry, looked up): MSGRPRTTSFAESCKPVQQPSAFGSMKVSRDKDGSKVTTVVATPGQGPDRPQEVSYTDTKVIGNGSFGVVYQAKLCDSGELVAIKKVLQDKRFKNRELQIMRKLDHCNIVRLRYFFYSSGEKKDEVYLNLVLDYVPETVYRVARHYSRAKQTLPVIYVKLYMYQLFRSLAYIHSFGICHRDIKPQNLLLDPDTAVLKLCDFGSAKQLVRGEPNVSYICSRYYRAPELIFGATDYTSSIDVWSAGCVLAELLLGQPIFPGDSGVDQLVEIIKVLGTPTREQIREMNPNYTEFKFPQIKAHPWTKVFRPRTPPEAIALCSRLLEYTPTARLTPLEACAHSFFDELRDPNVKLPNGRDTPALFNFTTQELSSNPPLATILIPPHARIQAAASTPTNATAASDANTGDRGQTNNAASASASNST
The target in assay [6] is Mitogen-activated protein kinase 1 (Homo sapiens) (UniProt P28482).
Mitogen-activated protein kinase 1 (Homo sapiens), sequence (P28482 whole entry): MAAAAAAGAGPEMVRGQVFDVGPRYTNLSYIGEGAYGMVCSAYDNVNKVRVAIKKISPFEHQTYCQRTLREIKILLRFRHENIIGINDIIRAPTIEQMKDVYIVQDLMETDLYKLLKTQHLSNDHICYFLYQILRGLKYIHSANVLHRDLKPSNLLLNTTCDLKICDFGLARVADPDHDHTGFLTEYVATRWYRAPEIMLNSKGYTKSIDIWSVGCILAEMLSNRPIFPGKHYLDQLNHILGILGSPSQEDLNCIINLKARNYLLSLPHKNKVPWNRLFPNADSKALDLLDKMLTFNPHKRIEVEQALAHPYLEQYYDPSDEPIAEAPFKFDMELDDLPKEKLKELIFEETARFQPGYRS
The target in assay [7] is T1, Aurora kinase A (Homo sapiens) (UniProt O14965).
T1 sequence (whole entry): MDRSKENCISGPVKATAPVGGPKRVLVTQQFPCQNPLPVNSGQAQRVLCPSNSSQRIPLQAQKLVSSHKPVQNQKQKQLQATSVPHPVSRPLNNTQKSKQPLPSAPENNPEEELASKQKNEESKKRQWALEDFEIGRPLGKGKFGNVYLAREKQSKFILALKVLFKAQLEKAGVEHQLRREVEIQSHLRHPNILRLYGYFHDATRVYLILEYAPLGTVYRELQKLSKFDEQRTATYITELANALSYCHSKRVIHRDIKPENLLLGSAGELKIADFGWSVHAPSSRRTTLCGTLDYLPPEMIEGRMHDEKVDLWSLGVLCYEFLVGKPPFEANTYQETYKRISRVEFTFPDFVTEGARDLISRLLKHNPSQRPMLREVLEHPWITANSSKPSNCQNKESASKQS

In assay [8] the target is T2, Transcription intermediary factor 1-alpha (Homo sapiens) (UniProt O15164).
T2 sequence (whole entry): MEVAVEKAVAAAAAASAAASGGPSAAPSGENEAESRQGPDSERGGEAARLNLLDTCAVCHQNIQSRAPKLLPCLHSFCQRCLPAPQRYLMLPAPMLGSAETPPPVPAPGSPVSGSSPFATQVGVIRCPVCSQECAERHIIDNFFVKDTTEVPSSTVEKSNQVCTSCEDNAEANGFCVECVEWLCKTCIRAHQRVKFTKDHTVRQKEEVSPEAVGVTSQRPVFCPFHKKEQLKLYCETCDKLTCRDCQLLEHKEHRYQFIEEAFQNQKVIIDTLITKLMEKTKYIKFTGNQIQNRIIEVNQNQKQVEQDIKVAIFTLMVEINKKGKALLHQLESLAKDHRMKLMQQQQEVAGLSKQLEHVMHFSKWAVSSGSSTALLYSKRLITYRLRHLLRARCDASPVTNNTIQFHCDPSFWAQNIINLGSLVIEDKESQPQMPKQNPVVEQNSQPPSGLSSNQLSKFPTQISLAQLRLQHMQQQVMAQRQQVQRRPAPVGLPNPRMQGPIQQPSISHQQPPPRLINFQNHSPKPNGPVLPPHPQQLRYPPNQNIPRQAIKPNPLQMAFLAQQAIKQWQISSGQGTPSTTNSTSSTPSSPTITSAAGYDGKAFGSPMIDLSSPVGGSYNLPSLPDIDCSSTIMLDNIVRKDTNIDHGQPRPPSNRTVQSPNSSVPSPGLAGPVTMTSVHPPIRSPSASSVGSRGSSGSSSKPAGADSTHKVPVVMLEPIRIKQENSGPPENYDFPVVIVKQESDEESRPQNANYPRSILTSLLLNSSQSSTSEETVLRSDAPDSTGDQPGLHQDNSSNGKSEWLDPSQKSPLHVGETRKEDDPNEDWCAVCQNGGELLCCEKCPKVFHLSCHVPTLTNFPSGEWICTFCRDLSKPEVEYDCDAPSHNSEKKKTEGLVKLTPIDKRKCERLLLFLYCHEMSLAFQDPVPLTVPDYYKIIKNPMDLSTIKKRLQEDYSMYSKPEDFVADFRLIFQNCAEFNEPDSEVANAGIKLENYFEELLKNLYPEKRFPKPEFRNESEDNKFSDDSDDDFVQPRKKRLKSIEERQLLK

Tyrosine-protein kinase ABL1 (Homo sapiens), sequence (P00519 whole entry): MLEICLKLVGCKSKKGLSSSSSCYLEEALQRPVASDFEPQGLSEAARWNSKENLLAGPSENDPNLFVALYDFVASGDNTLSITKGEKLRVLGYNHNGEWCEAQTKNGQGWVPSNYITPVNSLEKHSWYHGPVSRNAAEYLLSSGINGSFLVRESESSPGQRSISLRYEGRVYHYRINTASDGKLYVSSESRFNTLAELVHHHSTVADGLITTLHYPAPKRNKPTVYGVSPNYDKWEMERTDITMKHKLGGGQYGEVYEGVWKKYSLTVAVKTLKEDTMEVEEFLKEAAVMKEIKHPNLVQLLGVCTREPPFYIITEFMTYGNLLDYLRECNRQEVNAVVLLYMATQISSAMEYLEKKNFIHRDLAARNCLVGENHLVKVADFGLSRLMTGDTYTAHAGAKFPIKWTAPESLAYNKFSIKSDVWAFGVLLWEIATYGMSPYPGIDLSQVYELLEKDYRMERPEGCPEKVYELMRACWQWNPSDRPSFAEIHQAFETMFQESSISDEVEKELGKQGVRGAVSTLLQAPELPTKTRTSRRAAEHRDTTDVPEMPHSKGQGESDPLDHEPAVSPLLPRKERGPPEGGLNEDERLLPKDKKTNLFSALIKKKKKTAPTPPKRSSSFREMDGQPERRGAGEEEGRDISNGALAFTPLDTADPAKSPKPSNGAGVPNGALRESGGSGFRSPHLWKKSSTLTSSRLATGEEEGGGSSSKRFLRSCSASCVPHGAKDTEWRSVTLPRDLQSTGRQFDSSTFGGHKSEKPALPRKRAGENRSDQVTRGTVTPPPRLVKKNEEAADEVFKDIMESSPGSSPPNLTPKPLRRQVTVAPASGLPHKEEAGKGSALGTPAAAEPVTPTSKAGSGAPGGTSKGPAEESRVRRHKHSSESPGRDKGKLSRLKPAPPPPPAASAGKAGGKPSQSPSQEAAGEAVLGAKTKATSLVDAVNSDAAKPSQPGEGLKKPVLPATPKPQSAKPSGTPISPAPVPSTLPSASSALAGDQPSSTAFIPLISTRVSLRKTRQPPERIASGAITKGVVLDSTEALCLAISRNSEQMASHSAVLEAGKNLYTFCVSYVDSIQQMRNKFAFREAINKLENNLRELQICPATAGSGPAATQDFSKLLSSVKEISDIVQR
Casein kinase I isoform delta (Homo sapiens), sequence (P48730 whole entry, looked up, canonical isoform): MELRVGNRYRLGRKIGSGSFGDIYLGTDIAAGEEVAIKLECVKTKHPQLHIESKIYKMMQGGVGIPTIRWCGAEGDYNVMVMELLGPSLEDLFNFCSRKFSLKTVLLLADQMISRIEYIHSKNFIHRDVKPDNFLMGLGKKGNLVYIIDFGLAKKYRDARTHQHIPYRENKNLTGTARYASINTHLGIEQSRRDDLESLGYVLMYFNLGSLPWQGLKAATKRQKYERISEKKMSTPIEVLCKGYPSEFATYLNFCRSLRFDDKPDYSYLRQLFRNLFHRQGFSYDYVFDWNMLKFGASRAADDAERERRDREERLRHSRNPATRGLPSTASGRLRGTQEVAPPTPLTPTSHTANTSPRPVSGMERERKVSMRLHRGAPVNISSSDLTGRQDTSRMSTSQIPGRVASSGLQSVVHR

On to `O=C(O)Cn1nnc(-c2ccc(CN(CCCCOc3ccc(CN4CCCC4)cc3)CCc3ccccc3)cc2)n1`, for which the ΔTm was 0.12 °C in assay [1]; -3.23 °C in assay [2]; -1.15 °C in assay [3]; 0.14 °C in assay [4]; -0.71 °C in assay [5]; -0.45 °C in assay [6]. Moreover, the thermal shift (ΔTm) was -2.88 °C in assay [7] and -1.13 °C in assay [8].

For `CN1CCN(c2cc(C(=O)Nc3ncc(SCc4cccc(C(F)(F)F)c4)s3)ccn2)CC1`, the ΔTm in assay [1] was 3.36 °C; in assay [2], -0.44 °C; in assay [3], -0.22 °C; in assay [4], -0.03 °C; in assay [5], 0 °C; in assay [6], -0.59 °C. The thermal shift (ΔTm) in assay [7] is 0 °C; in assay [8], -2.66 °C.

On to `Nc1ncnc2c1nc(NCc1ccc(-c3ccccc3)cc1)n2[C@@H]1O[C@H](CO)[C@@H](O)[C@H]1O`, for which the ΔTm was 1.36 °C in assay [1]; -3.1 °C in assay [2]; 0.21 °C in assay [3]; -0.22 °C in assay [4]; -0.69 °C in assay [5]; 0.28 °C in assay [6]. The results for the thermal shift (ΔTm) in assay [7] and in assay [8] were -1.41 °C and -0.53 °C, respectively.

As to `O=C(CCCCCCC(=O)Nc1ccc([C@H]2O[C@@H](CSc3nc(-c4ccccc4)c(-c4ccccc4)o3)C[C@@H](c3ccc(CO)cc3)O2)cc1)NO`, the thermal shift (ΔTm) in assay [1] was -3.66 °C; in assay [2], -1.65 °C; in assay [3], -1.26 °C; in assay [4], 0 °C; in assay [5] it was 2.86 °C; in assay [6], -12.5 °C. Besides, the ΔTm in assay [7] was 2.82 °C; in assay [8], 3.56 °C.

In the case of `C[C@@H]1CN(Cc2ncccn2)C[C@H]1c1nc2c(cnn2C2CCOCC2)c(=O)[nH]1`, the ΔTm in assay [1] is 0.63 °C; in assay [2], -2.54 °C; in assay [3] it was 0.17 °C; in assay [4] it was -0.3 °C; in assay [5], 0.32 °C; in assay [6] it was 0.24 °C. The shift in melting temperature (ΔTm) in assay [7] was -2.46 °C; in assay [8], 0.61 °C.

For `CC(C)Cn1c(=O)n(C)c(=O)c2c(C(=O)N3CC[C@@H](O)C3)c(Cc3ccnc4ccccc34)sc21`, the ΔTm in assay [1] is -0.39 °C; in assay [2], 2.2 °C; in assay [3], 0.16 °C; in assay [4] it was 0.09 °C; in assay [5], -1.09 °C; in assay [6] it was 0.11 °C. Also, the figures for the thermal shift (ΔTm) in assay [7] and in assay [8] were -0.87 °C and 2.02 °C, respectively.

`COC(=O)c1ccc(CN2CCC(O)(Cn3cnc4c(-c5ccc(CN)cc5)n(C)nc4c3=O)CC2)c(Cl)c1`: the shift in melting temperature (ΔTm) was 0.48 °C in assay [1]; -3.34 °C in assay [2]; -0.1 °C in assay [3]; -0.28 °C in assay [4]; -0.1 °C in assay [5]; 0.15 °C in assay [6]. The ΔTm in assay [7] is -1.56 °C; in assay [8] it was 2.14 °C.

Take `Cc1ccsc1C(=CCCN1CCC[C@@H](C(=O)O)C1)c1sccc1C`: the ΔTm is 0.26 °C in assay [1]; 0.65 °C in assay [2]; 0.86 °C in assay [3]; -0.21 °C in assay [4]; -0.18 °C in assay [5]; 0.16 °C in assay [6]. The shift in melting temperature (ΔTm) in assay [7] is -1.21 °C; in assay [8], 0.76 °C.

As to `C[C@@H](Oc1ccc(S(C)(=O)=O)cc1C(=O)N1C[C@@H]2C[C@]2(c2cc(C(F)(F)F)on2)C1)C(F)(F)F`, the ΔTm in assay [1] is 0.62 °C; in assay [2], -3.24 °C; in assay [3], 0.09 °C; in assay [4], -0.17 °C; in assay [5], -0.39 °C; in assay [6], 0.07 °C. Further, the ΔTm in assay [7] is -2.51 °C; in assay [8], 0.43 °C.

As for `CNCC[C@@H](Oc1ccccc1C)c1ccccc1`, the shift in melting temperature (ΔTm) in assay [1] is 0.14 °C; in assay [2] it was -2.85 °C; in assay [3], 0.13 °C; in assay [4], -0.25 °C; in assay [5], -0.38 °C; in assay [6], 0.18 °C. Further, the shift in melting temperature (ΔTm) in assay [7] is -1.68 °C; in assay [8] it was 0.48 °C.

As for `NCCOCCOCCNC(=O)Cc1ccc(Nc2nc(NCc3ccc(F)cc3)nc(NCC3CCCCC3)n2)cc1`, the ΔTm in assay [1] is 0.61 °C; in assay [2], -3.77 °C; in assay [3], 0.63 °C; in assay [4] it was 0.54 °C; in assay [5] it was 0 °C; in assay [6] it was 0.37 °C. For the same compound, the ΔTm in assay [7] was -2.14 °C; in assay [8], -0.27 °C.

The record behind these values is ChEMBL document CHEMBL5724796, “Tm Shift (DSF) assay results for EUbOPEN Chemogenomics Library” (2024).
